AMA1 RON2 block: qHTS for Inhibitors of AMA1-RON; Towards Development of Antimalarial Drug Lead: Primary Screen | 360,000 tested, 0.2% active | AID 720542, 2013 | AlphaScreen AMA1-biotinylated RON2 peptide binding | Potency, µM (highest dose often 58.2 µM), inactives show at the top dose activity change, negative = inhibition, usual class: inhibitors;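 note: 0% = vehicle wells and -100% = peptide control; nearly all actives have a fitted effect of over 45% in size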
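AMA1 (3D7) with his tag at 25 nM final met compounds first, then biotinylated RON2 peptide at 25 nM; detection used donor plus acceptor beads, 10 µg/mL apiece, read by AlphaScreen after 30 min at room temperature.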
Pf growth 96h: Primary qHTS for delayed death inhibitors of the malarial parasite plastid, 96 hour incubation; P. falciparum luciferase reporter growth, 96 h; Potency, µM (doses to about 28.7 µM), for the others: top-dose activity change, negative = inhibition, usual class: inhibitors; 320,000 tested, 6.9% active
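Two-generation exposure (96 h) targets delayed-death phenotype. Reporter parasites carrying integrated firefly luciferase, in red cells at 2% hematocrit and 0.05% parasitemia final, kept at 37 C, 5% CO2; luminescence loss indicates inhibition.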
Pf growth 48h: Primary qHTS for delayed death inhibitors of the malarial parasite plastid, 48 hour incubation; P. falciparum luciferase growth in erythrocytes, 48 h; Potency, µM (titrated, usually from 28.7 µM), for the others: at the highest dose activity change, negative = inhibition, actives largely listed as inhibitors; 310,000 tested, 5.9% active
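Compounds are pin-transferred into medium, infected erythrocytes (2% hematocrit, 0.1% parasitemia final) are added, and plates sit one parasite generation at 37 C in 5% CO2. Detection reagent is then added and luminescence measured.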
HCV inh: qHTS Assay for Inhibitors of Hepatitis C Virus (HCV). 340,000 tested, 3.4% active. Potency, µM (highest dose often 41.8 µM), without a hit: top-dose activity change, negative = inhibition, actives largely listed as inhibitors. Huh7.5.1 HCVcc-Cre infection, luciferase reporter, 44 h
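HCVcc-Cre virus at an moi near 0.5 was added right after compound to cells cultured 4 h from seeding (1,000 cells/well). Luciferase activity was determined 44 h later, 15 min after substrate addition at RT.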
Numbers without * were called inactive; ? = inconclusive; nt = not tested or not shown; [ ] = dose if it differs, or a comment. Hits are enriched below; roughly 11% of the tested compounds scored in any of these assays. Calls come from the whole dose curve; as a rule, active = well fitted curve in the direction sought with a large enough effect; inconclusive = small, poorly fitted or top-dose-only effect, or another doubt; inactive = no such curve, though single readings can be large; an effect the other way counts as inactive or inconclusive. Unless noted, % is set by controls: 0 for no effect and ±100 for the full control effect; potency is the fitted concentration of half-maximal effect.

SMILES | AMA1 RON2 block | Pf growth 96h | Pf growth 48h | HCV inh
Cc1ccc(-n2c(SCC(=O)NCC3CCCO3)nnc2-c2ccoc2C)cc1 (stereo not given) | 22% | nt | nt | 3%
CN(C(=O)COC(=O)c1ccc2ccccc2n1)c1ccccc1 | -10% | nt | nt | 10%
COc1ccc(C2=NN(C(=O)c3cccs3)C(c3ccccc3O)C2)cc1 (stereo not given) | 1% | ? | 10µM* | ?
Cc1c(Nc2ccc3nonc3c2[N+](=O)[O-])c(=O)n(-c2ccccc2)n1C | -1% | 0.66µM* | 14% | 6%
COc1cccc2c1C(=O)c1c(O)c3c(c(O)c1C2=O)C[C@](O)(C(=O)CO)C[C@@H]3O[C@H]1C[C@H](N)[C@@H](O)[C@H](C)O1 | nt | -10% | -10% | nt
CCOC(=O)c1c(C)nc2sc(C(=O)Nc3ccc(C(C)=O)cc3)c(N)c2c1-c1ccc(OC)cc1 | 38% | 28%[5.75 µM] | ? | ?
CCN1CCN(c2ccc(S(=O)(=O)N3CCCCC3)cc2NC(=O)/C=C/c2ccc(F)cc2)CC1 | -21% | ? | 10µM* | ?
COc1ccccc1N1CCN(C2CCN(S(=O)(=O)c3ccc(NC(C)=O)cc3)CC2)CC1 | -5% | -11% | 6% | 0%
CCOc1ccc(CCNC(=O)COC(=O)c2cccc(S(=O)(=O)N3CCOCC3)c2)cc1OCC | -4% | ? | 9.3µM* | 10%
CC(=O)c1ccccc1NS(=O)(=O)c1ccc2c(c1)CC(=O)N2 | -2% | 4.7µM* | ? | 6%
CCCOc1ccc(F)cc1-c1cc(C(=O)Nc2ccccc2)[nH]n1 | 16% | nt | nt | nt
CC1CCN(C(=O)CSc2nnc(-c3cc4ccccc4cc3O)n2Cc2ccco2)CC1 | 19% | 3%[5.75 µM] | 12µM* | ?
CCOC(=O)C1(C)C=C(Nc2ccc(NC(C)=O)cc2)C(=O)N1c1ccc(NC(C)=O)cc1 (stereo not given) | 1% | 1% | -2% | 13%
COCCCn1c(SCC(=O)N2CCOCC2)nc2cc(Cl)ccc2c1=O | 5% | -4% | 10µM* | -5%
O=C(Nc1cnccn1)c1ccc(F)cc1Cl | 21% | ? | 1% | 14%
CCc1nc2ccc(C(=O)NC(C)(C)C)cn2c1N(CC)Cc1cccc(Br)c1 | 0% | nt | nt | nt
C#CC[N+](C)(C)C(C#Cc1ccccc1)CC=C (stereo not given) | 5% | 5.9µM* | 9.3µM* | 20%
O=C(NOC(=O)c1c(F)cccc1Cl)c1ccc(Cl)c(Cl)c1 | 12% | 16% | nt | 33%
COC(=O)CSc1nc2c(c(-c3ccc(C)o3)c1C#N)CCCC2 | -10% | 17% | -8% | 5.6µM*
O=C1CC(c2ccc(F)cc2)c2cc3c(cc2N1)CCC3 (stereo not given) | -8% | 25% | 15µM* | ?
COc1ccc(S(=O)(=O)NC(=O)C2(C)CCN2C(=O)Cc2cc(C)cc(C)c2)cc1OC (stereo not given) | -1% | nt | nt | nt
CCCCCCOc1ccc(C(=N)N(CCCC)CCCC)c2ccccc12 | nt | 8.5µM* | 12µM* | nt
O=C1N/C(=N/N=C/c2ccco2)SC1Cc1ccccc1 (stereo not given) | 67% | 0% | ? | -9%
COc1cc2c(=O)n(Cc3ccccc3)c(=O)n(CC(=O)NCc3ccco3)c2cc1OC | -3% | 3.7µM* | ? | ?
C=CC[C@@H](CC(=O)N[C@@H](CO)Cc1ccccc1)C(=O)N[C@@H](COC(=O)[C@H](CC=C)CC(=O)OC(C)(C)C)Cc1c[nH]c2ccccc12 | 1% | nt | nt | ?
SMILES | AMA1 RON2 block | Pf growth 96h | Pf growth 48h | HCV inh
CC[C@]12c3[nH]c4ccccc4c3CCN1C(=O)C(CC(=O)NC/C=C(\C)CCC=C(C)C)C[C@@H]2C(=O)N1CCN(C(=O)c2ccco2)CC1 (stereo not given in full) | -18% | nt | nt | ?
COc1cc(CN2CCN(C(C)C)C(CCO)C2)ccc1OCc1ccccc1 (stereo not given) | -9% | 7% | -12% | -6%
O=C(CN1C(=O)NC2(CCCC2)C1=O)Nc1nc(-c2ccccc2)cs1 | -1% | 31% | 4% | ?
Cc1nc2cc(C(F)(F)F)ccc2n1C1CCN(Cc2nnnn2Cc2ccc3c(c2)OCO3)CC1 | -15% | -1% | 4.7µM* | ?
O=C(OCc1ccc(Br)cc1F)c1cc2ccccc2oc1=O | 15% | 2% | 7% | 12%
CCc1ccc(N2CC(C(=O)N3CCN(S(=O)(=O)c4cccc(F)c4)CC3)CC2=O)cc1 (stereo not given) | 44% | nt | nt | nt
Nc1ccn([C@@H]2O[C@H](CNCc3cnc(N4CCOCC4)s3)[C@@H](O)[C@H]2O)c(=O)n1 | 7% | nt | nt | nt
CCN(CC)CCN1C(=O)c2oc3ccccc3c(=O)c2C1c1ccccc1 (stereo not given) | 9% | ? | ? | 9%
CC1Cc2nc(SCC(N)=O)n(Cc3ccccc3)c(=O)c2S1 (stereo not given) | -3% | ? | ? | 5%
Cc1cc(Cl)ccc1OCC(=O)Nc1cccc(S(=O)(=O)N2CCCC2)c1 | -6% | ? | ? | 7.9µM*
CCCS(=O)(=O)c1nc(S(=O)(=O)c2ccc(C)cc2)c(N2CCOCC2)s1 | -4% | -23% | 12µM* | -3%
Cc1ccc(-c2noc(CCC(=O)Nc3cccc(C(=O)NC4CC4)c3)n2)cc1 | -1% | nt | nt | nt
O=C(c1nc[nH]c1C(=O)N1CCN(c2ccccc2)CC1)N1CCN(c2ccccc2)CC1 | ? | 57% | 32% | 3.5µM*
CCOc1cc(/C=C2\C(=O)N(Cc3ccc(C)cc3)C(C)=C2C(=O)OC)ccc1O | ? | 18% | ? | -1%
OCCC1CN(C2CCC2)CCN1Cc1ccc(F)c(F)c1 (stereo not given) | -19% | 12µM* | -1% | 16%
CC1(C(=O)NCc2ccco2)Cc2c(-c3cccc(C(N)=O)c3)ccnc2O1 (stereo not given) | -1% | nt | nt | nt
COc1ccc(N2CCN(C(c3cccs3)C(C)NS(=O)(=O)c3ccccc3)CC2)cc1 (stereo not given) | ? | ? | 13µM* | ?

Assay outcomes: PubChem, National Center for Advancing Translational Sciences (NCATS)
